The full ranking holds about 5,000 sequences; the median of “log2 normalized fluorescence” is about 0.089, and the highest 2% start at about 0.81. This excerpt belongs to a sample that is enriched for the highest values.
Biological target: MYC (p64);MAX (p21), in MYC:MAX (human;human, UniProt P01106-1;P61244-2 1-439;1-151, |)
Assay: protein-binding microarray (anti-MAX antibody); PBM: 15 mM Tris-HCl pH 7.5, 100 mM KCl, 0.075% NP40, 7.5 mM beta-mercaptoethanol, 375 ng/ul BSA, 8 ng/ul poly(dA-dT):(dA-dT), 550 ng complex, 60 min, room tempe; high values mean tight binding
Conditions: protein: recombinant;recombinant; tags: 6xHis;6xHis; copies: 1;1; label: 3' end of printed strand (linker) attached to glass slide; dsDNA, one strand shown
In short: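 Binding is reported as log2 normalized fluorescence. Recombinant His-tagged human MYC:MAX or MAX:MAX dimers expressed in E. coli (550 ng) were incubated with a custom Agilent glass array for 60 min at room temperature in Tris-KCl buffer, pH 7.5, containing NP40, BSA and poly(dA-dT) competitor. The array carried ~5000 unique 12-nt sequences, each spotted in triplicate and made double-stranded by primer extension, and bound protein was detected with anti-MAX and secondary antibodies and scanned at 543 nm.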

MYC (p64);MAX (p21), in MYC:MAX, sequence (P01106 16-454, chain 1 of 2): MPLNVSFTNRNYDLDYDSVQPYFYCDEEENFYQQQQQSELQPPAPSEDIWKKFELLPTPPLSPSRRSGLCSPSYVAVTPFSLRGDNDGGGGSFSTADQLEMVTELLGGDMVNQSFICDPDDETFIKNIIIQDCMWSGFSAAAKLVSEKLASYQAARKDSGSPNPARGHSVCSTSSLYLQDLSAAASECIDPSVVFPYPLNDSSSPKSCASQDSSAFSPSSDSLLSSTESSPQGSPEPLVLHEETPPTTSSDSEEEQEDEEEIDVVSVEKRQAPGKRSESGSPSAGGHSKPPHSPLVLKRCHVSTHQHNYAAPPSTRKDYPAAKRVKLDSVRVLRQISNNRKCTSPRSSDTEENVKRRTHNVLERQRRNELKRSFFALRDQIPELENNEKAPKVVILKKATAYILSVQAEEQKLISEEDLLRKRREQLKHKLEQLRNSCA
MYC (p64);MAX (p21), in MYC:MAX, sequence (P61244 other isoform, or with tags, fused parts or gaps |, chain 2 of 2): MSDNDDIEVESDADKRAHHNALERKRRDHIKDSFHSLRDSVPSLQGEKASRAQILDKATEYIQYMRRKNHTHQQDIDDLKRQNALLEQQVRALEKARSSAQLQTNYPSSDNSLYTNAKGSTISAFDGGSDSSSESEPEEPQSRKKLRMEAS

Sequence	binding signal
CCGGCATCCACGTGGTATTAATAGCTAAGATTACTATATCGACG	0.471 log2 normalized fluorescence
CCGGCTGACACGTGAACTTAATAGCTAAGATTACTATATCGACG	0.796 log2 normalized fluorescence
CCGGCCGACACGGCGTATTAATAGCTAAGATTACTATATCGACG	0.161 log2 normalized fluorescence
CCGGCTGAACAAGGGTATTAATAGCTAAGATTACTATATCGACG	0.093 log2 normalized fluorescence
CCGGCTGTCATGTGGTATTAATAGCTAAGATTACTATATCGACG	0.631 log2 normalized fluorescence
CCGGCTGAAAGAATGTATTAATAGCTAAGATTACTATATCGACG	0.0901 log2 normalized fluorescence
CCGGCTCACACGATGTATTAATAGCTAAGATTACTATATCGACG	0.603 log2 normalized fluorescence
CCGGCTGACCAAAGGTATTAATAGCTAAGATTACTATATCGACG	0.0357 log2 normalized fluorescence
CCGGCACTCACGTGGTATTAATAGCTAAGATTACTATATCGACG	0.862 log2 normalized fluorescence
CCGGCTGACGCGTCGTATTAATAGCTAAGATTACTATATCGACG	0.46 log2 normalized fluorescence
CCGGCCGACACGCGGTTTTAATAGCTAAGATTACTATATCGACG	0.82 log2 normalized fluorescence
CCGGCTGAAACTGAGTATTAATAGCTAAGATTACTATATCGACG	0.00205 log2 normalized fluorescence
CCGGCTGATACACGGTATTAATAGCTAAGATTACTATATCGACG	0.262 log2 normalized fluorescence
CCGGCTGACGTTTGGTATTAATAGCTAAGATTACTATATCGACG	0.243 log2 normalized fluorescence
CCGGCTCACACGTGGGCTTAATAGCTAAGATTACTATATCGACG	0.832 log2 normalized fluorescence
CCGGCAGACACGTGTTATTAATAGCTAAGATTACTATATCGACG	0.993 log2 normalized fluorescence
CCGGCCGCGACGTGGTATTAATAGCTAAGATTACTATATCGACG	0.471 log2 normalized fluorescence
CCGGCTGAGTTTCCGTATTAATAGCTAAGATTACTATATCGACG	-0.0243 log2 normalized fluorescence
CCGGCTGACAGTTGGTATTAATAGCTAAGATTACTATATCGACG	0.112 log2 normalized fluorescence
CCGGCCGACACGTGATATTAATAGCTAAGATTACTATATCGACG	0.927 log2 normalized fluorescence
CCGGCTGACGTCAGGTATTAATAGCTAAGATTACTATATCGACG	0.293 log2 normalized fluorescence
CCGGCTGGCACGAGGTTTTAATAGCTAAGATTACTATATCGACG	0.697 log2 normalized fluorescence
CCGGCTGAGCATATGTATTAATAGCTAAGATTACTATATCGACG	0.395 log2 normalized fluorescence
CCGGCCGACACGTGGGCTTAATAGCTAAGATTACTATATCGACG	0.893 log2 normalized fluorescence
CCGGCTCACACGTGATATTAATAGCTAAGATTACTATATCGACG	0.75 log2 normalized fluorescence
CCGGCGGACACGTGTGATTAATAGCTAAGATTACTATATCGACG	0.779 log2 normalized fluorescence
CCGGCTGAGGCCCCGTATTAATAGCTAAGATTACTATATCGACG	0.00137 log2 normalized fluorescence

Sequence	binding signal
CCGGCTTACACGTGGGATTAATAGCTAAGATTACTATATCGACG	0.81 log2 normalized fluorescence
CCGGCTGACACGATATATTAATAGCTAAGATTACTATATCGACG	0.408 log2 normalized fluorescence
CCGGCTGAGTGTTAGTATTAATAGCTAAGATTACTATATCGACG	0.177 log2 normalized fluorescence
CCGGCTGACACTTTGTATTAATAGCTAAGATTACTATATCGACG	0.302 log2 normalized fluorescence
CCGGCTAACACGTGCTTTTAATAGCTAAGATTACTATATCGACG	0.969 log2 normalized fluorescence
CCGGCTGAGGGAGAGTATTAATAGCTAAGATTACTATATCGACG	-0.0403 log2 normalized fluorescence
CCGGCTGAAGGGCAGTATTAATAGCTAAGATTACTATATCGACG	-0.0227 log2 normalized fluorescence
CCGGCTGAGGGACGGTATTAATAGCTAAGATTACTATATCGACG	0.0602 log2 normalized fluorescence
CCGGCTGATGAGGTGTATTAATAGCTAAGATTACTATATCGACG	-0.000883 log2 normalized fluorescence
CCGGCCTCCACGTGGTATTAATAGCTAAGATTACTATATCGACG	0.737 log2 normalized fluorescence
CCGGCTGATCGGCGGTATTAATAGCTAAGATTACTATATCGACG	0.0519 log2 normalized fluorescence
CCGGCTGAATACCTGTATTAATAGCTAAGATTACTATATCGACG	0.159 log2 normalized fluorescence
CCGGCTAAGACGTGGTATTAATAGCTAAGATTACTATATCGACG	0.411 log2 normalized fluorescence
CCGGCAGACATGTGGTGTTAATAGCTAAGATTACTATATCGACG	0.734 log2 normalized fluorescence
CCGGCTGAAACCAAGTATTAATAGCTAAGATTACTATATCGACG	0.0737 log2 normalized fluorescence
CCGGCTGACACTTAGTATTAATAGCTAAGATTACTATATCGACG	0.231 log2 normalized fluorescence
CCGGCTGCCACGTAGTGTTAATAGCTAAGATTACTATATCGACG	0.23 log2 normalized fluorescence
CCGGCAGACACGCGGTCTTAATAGCTAAGATTACTATATCGACG	0.8 log2 normalized fluorescence
CCGGCTGATGGCGGGTATTAATAGCTAAGATTACTATATCGACG	0.232 log2 normalized fluorescence
CCGGCTGAACATGGGTATTAATAGCTAAGATTACTATATCGACG	0.288 log2 normalized fluorescence
CCGGCAAATACGTGGTATTAATAGCTAAGATTACTATATCGACG	0.556 log2 normalized fluorescence
CCGGCCGACATGTGGTATTAATAGCTAAGATTACTATATCGACG	0.663 log2 normalized fluorescence
CCGGCTGAAACAACGTATTAATAGCTAAGATTACTATATCGACG	0.159 log2 normalized fluorescence
CCGGCTGACTCGTGGCATTAATAGCTAAGATTACTATATCGACG	0.584 log2 normalized fluorescence
CCGGCGTACACGTGGTCTTAATAGCTAAGATTACTATATCGACG	0.89 log2 normalized fluorescence
CCGGCTGACACGTAGTGTTAATAGCTAAGATTACTATATCGACG	0.396 log2 normalized fluorescence
